ADAM10 inh = inhibitors of human ADAM10; O14672; recombinant ADAM10, EDANS/DABCYL FRET peptide cleavage, 3 h; inhibition, % at 7 µM; 370,000 tested, 0.62% active; AID 720582;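 active means inhibition above a per-campaign cutoff equal to the mean of compounds falling between control-based bounds plus 3 SD, cut at about 20% in these data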;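 further: 0% = DMSO wells while the 100% control is not disclosed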
ADAM17 inh = inhibits human ADAM17; P78536; 370,000 tested, 0.83% active; inhibition, % at 6.95 µM; recombinant ADAM17, EDANS/DABCYL FRET peptide cleavage; AID 720648;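 active means inhibition above the mean of compounds lying between control limits plus 3 SD, set per campaign, cut at about 8.5% in these data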;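 further: 0% = DMSO-only wells as the low control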
Target sequence (P78536 215-824 limits assumed): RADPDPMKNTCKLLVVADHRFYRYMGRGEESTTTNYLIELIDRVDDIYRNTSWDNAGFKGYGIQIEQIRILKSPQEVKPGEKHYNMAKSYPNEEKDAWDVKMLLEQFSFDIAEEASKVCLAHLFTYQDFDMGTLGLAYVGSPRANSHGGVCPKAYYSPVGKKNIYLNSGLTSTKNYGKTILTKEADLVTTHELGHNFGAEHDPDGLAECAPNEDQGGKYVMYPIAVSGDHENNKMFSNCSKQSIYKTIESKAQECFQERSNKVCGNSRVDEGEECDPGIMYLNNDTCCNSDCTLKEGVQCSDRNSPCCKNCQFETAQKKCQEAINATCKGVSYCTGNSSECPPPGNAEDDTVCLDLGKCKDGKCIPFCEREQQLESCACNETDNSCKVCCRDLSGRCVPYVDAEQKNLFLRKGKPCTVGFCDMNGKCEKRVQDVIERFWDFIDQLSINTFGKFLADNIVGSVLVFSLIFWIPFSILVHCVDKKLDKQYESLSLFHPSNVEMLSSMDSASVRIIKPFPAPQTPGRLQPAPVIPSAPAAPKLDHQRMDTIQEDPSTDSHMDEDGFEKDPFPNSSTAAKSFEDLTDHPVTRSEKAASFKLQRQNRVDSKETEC
PLC-gamma1 inh = blocks human PLC-gamma1 enzyme activity; P19174; purified PLC-gamma1, fluorogenic substrate, fluorescence; inhibition, % at 12.2 µM; 370,000 tested, 0.84% active; AID 720700; in the data active means inhibition above about 9.5%
proKLK7 act = proKLK7 (human) activation, primary screen; purified proKLK7, EDANS-DABCYL substrate fluorescence; 100% is mature enzyme control, 0% vehicle; activation, % at 7 µM; 370,000 tested, 0.9% active; AID 652039;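 active means activation above the mean of all tested compounds plus 3 SD, computed per campaign excluding outliers beyond control limits, cut at about 13% in these data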
PLCb3 inh = inhibitors of human phospholipase C beta3 | Q01970 | Purified PLC-beta3, fluorogenic substrate, fluorescence | inhibition, % at 12.2 µM | 370,000 tested, 0.18% active; in the data active means inhibition above about 11%;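 further: 0% = median of compound wells on plate and 100% = full blocker control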
ADAM10 confirm = confirmation of inhibitors of human ADAM10; AID 743208; shares compounds with ADAM10 inh; inhibition, % at 6.95 µM; ADAM10 QFRET peptide cleavage, EDANS fluorescence; 2,100 tested, 1% active;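 active means inhibition above about 20% chosen separately for each screening run, limit read from the data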;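 further: 0% = DMSO wells and 100% = marimastat wells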
ADAM17 ctr = counter-screen for ADAM10 exosite inhibitors: inhibitors of human ADAM17; shares compounds with ADAM10 inh; ADAM17 QFRET peptide cleavage, EDANS fluorescence; inhibition, % at 6.95 µM; 2,100 tested, 0.5% active;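 active means mean triplicate inhibition above the solvent-only control wells' mean plus 3 SD, cut at about 12% in these data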;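 further: 0% = DMSO wells and 100% = marimastat wells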
ADAM10 ctr = counter-screen for ADAM17 exosite inhibitors: inhibitors of human ADAM10; 2,900 tested, 47% active; shares compounds with ADAM17 inh; recombinant ADAM10, EDANS/DABCYL FRET peptide cleavage, 3 h; inhibition, % at 6.95 µM; AID 743256;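 active means mean inhibition over the triplicate runs exceeds the activity threshold set in the earlier primary screen, cut at about 20% in these data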;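 further: 0% = DMSO wells and 100% = marimastat wells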
ADAM17 confirm = human ADAM17 inhibition, confirmation | recombinant ADAM17, EDANS/DABCYL QFRET peptide cleavage | 2,900 tested, 65% active | shares compounds with ADAM17 inh | inhibition, % at 6.95 µM;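 active means mean inhibition across replicates above the hit cutoff set in the primary screen, cut at about 8.5% in these data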;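 further: 0% = DMSO wells and 100% = marimastat wells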
An asterisk follows results filed as active. In the library only some 2.9% were active in any assay of this set; here they are far more common.

COc1cc(F)ccc1Oc1cccc2c1S(=O)(=O)N(C1CC1)C[C@@H](COCc1ccccc1)O2 was read as ADAM10 inh 29*, ADAM17 inh 11*, PLC-gamma1 inh 1, proKLK7 act 2, PLCb3 inh 3, ADAM10 confirm 4, ADAM17 ctr 1, ADAM10 ctr 27* and ADAM17 confirm 17*.
O=C(COc1ccc(Br)cc1Cl)NC1CCCCC1 was read as ADAM10 inh -6, ADAM17 inh 3, PLC-gamma1 inh 0, proKLK7 act 0 and PLCb3 inh -1.
For O=C1NC[C@H](CCCCN2CCN(Cc3ccccc3)C(=O)C2=O)N(Cc2ccccc2)C1=O the results were ADAM10 inh -3, ADAM17 inh -2, PLC-gamma1 inh 2, proKLK7 act 0 and PLCb3 inh 3.
`C[C@@H]1CCC(=O)N(CC[C@H](Sc2ccc(Br)cc2)c2ccccc2)CC1` gave ADAM10 inh 22*, ADAM17 inh 16*, PLC-gamma1 inh 5, proKLK7 act 1, PLCb3 inh 5, ADAM10 confirm 6, ADAM17 ctr 3, ADAM10 ctr 21* and ADAM17 confirm 11*.
For CN(C(=O)Nc1ccc(Cl)cc1Cl)[C@H]1c2cc(Br)ccc2OC[C@H]1CO the results were ADAM10 inh 27*, ADAM17 inh 15*, PLC-gamma1 inh 8, proKLK7 act 1, PLCb3 inh 9, ADAM10 confirm 4, ADAM17 ctr 1, ADAM10 ctr 28* and ADAM17 confirm 12*.
Screening CCC(C)NS(=O)(=O)c1ccc(NC(=O)C(Sc2ccccc2)c2ccccc2)cc1 (stereo not drawn) returned ADAM10 inh 41*, ADAM17 inh 20*, PLC-gamma1 inh 8, proKLK7 act 0, PLCb3 inh -1, ADAM10 confirm 8, ADAM17 ctr 3, ADAM10 ctr 42* and ADAM17 confirm 22*.
Screening CC(C)c1ccccc1NC(=O)Cn1c(-c2ccccc2Cl)nc2ccccc21 returned ADAM10 inh 0, ADAM17 inh -3, PLC-gamma1 inh 2, proKLK7 act 0 and PLCb3 inh -1.
Screening O=C(COC(=O)c1ccc(Sc2ncn[nH]2)c([N+](=O)[O-])c1)Nc1ccc(Cl)c(Cl)c1 returned ADAM10 inh 20*, ADAM17 inh 10.0*, PLC-gamma1 inh 2, proKLK7 act 0, PLCb3 inh -2, ADAM10 confirm 8, ADAM17 ctr 1, ADAM10 ctr 38* and ADAM17 confirm 20*.
`CC(C)(C)c1ccc(-c2cn(C[C@H](Cc3ccccc3)n3c(=O)c4ccccc4n3Cc3ccco3)nn2)cc1` gave ADAM10 inh -37, ADAM17 inh -6, PLC-gamma1 inh -16, proKLK7 act -2 and PLCb3 inh -32.
O[C@H](COc1ccc(OC(F)(F)F)cc1)CN1CCC(C(O)(c2ccccc2)c2ccccc2)CC1 was read as ADAM10 inh 5, ADAM17 inh 5, PLC-gamma1 inh 0, proKLK7 act 0 and PLCb3 inh -1.
CCOc1cc(C(c2c(C)[nH][nH]c2=O)c2c(C)[nH][nH]c2=O)ccc1OC(=O)c1cccc([N+](=O)[O-])c1 was read as ADAM10 inh 27*, ADAM17 inh 24*, PLC-gamma1 inh 8, proKLK7 act 0, PLCb3 inh 6, ADAM10 confirm 4, ADAM17 ctr 1, ADAM10 ctr 12 and ADAM17 confirm 7.
Screening Cc1ccccc1N=C1NC(=O)/C(=C/c2cccn2C)S1 returned ADAM10 inh 27*, ADAM17 inh 9.9*, PLC-gamma1 inh -2, proKLK7 act 0, PLCb3 inh -18, ADAM10 confirm -1, ADAM17 ctr 6, ADAM10 ctr 17 and ADAM17 confirm 13*.
Screening O=C(CNC(=S)N(Cc1ccccc1)Cc1ccccc1F)NCCc1ccc(Cl)cc1 returned ADAM10 inh 24*, ADAM17 inh 10*, PLC-gamma1 inh -1, proKLK7 act -1, PLCb3 inh -3, ADAM10 confirm 10, ADAM17 ctr 4, ADAM10 ctr 21* and ADAM17 confirm 14*.
Screening N#Cc1ccc(CSc2nnc(-c3ccccn3)n2-c2ccccc2)cc1 returned ADAM10 inh -15, ADAM17 inh 1, PLC-gamma1 inh 3, proKLK7 act 0 and PLCb3 inh 2.
CC1(C(=O)NCc2cccs2)Cc2c(-c3ccc4c(c3)OCO4)ccnc2O1 (stereo not drawn) was read as ADAM10 inh -73, ADAM17 inh -21, PLC-gamma1 inh -3, proKLK7 act 0 and PLCb3 inh -9.
Screening COC(=O)c1cc(NC(=O)C2CC(=O)NC(=NCc3ccc(OC)cc3)S2)cc(C(=O)OC)c1 (stereo not drawn) returned ADAM10 inh -4, ADAM17 inh -8, PLC-gamma1 inh 1, proKLK7 act 1 and PLCb3 inh -1.
`O=C(NCCc1nnc2ccc(SCC(=O)N3CCCC3)nn12)c1ccc(F)cc1` gave ADAM10 inh -2, ADAM17 inh -3, PLC-gamma1 inh -3, proKLK7 act 0 and PLCb3 inh -10.
Screening O=C(NCC1CC1)c1cc2c(c(-c3cccc(-c4ccccc4F)c3)n1)[C@@H](CCO)N(C(=O)CC1CC1)C2 returned ADAM10 inh 35*, ADAM17 inh 10*, PLC-gamma1 inh 7, proKLK7 act 1, PLCb3 inh 3, ADAM10 confirm 2, ADAM17 ctr 2, ADAM10 ctr 11 and ADAM17 confirm 9.6*.

High-throughput results deposited in PubChem by The Scripps Research Institute Molecular Screening Center.
